# Reference: PubChem BioAssay (NCI)
# The panel holds about 79,000 compounds, 15% with a hit somewhere; the sample as a whole holds those more often. A number with no mark means an inactive call. Active and inactive are the calls of the source. Rule as the data show it: active = growth inhibition above about 70%; inactive = the rest.
# How the values were obtained:
# [1] = NCI Yeast Anticancer Drug Screen. Data for the rad52 strain (AID 147);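 also: 0% = growth of vehicle-treated control cultures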; conditions: S. cerevisiae rad52 mutant growth inhibition, hits give high values
# Method in brief: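 Inhibition of yeast growth, referenced to vehicle controls, was the measured output for a strain with defective DNA damage repair.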
# [2] = NCI Yeast Anticancer Drug Screen. Data for the wt1 strain (AID 149);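 also: 0% = growth of vehicle-treated wt1 cultures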; conditions: S. cerevisiae wt1 strain (SPY 50644) growth inhibition, hits give high values
# Method in brief: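 Readout: yeast growth inhibition, normalised to vehicle controls, in the wt1 strain exposed to test compounds.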
# [3] = NCI Yeast Anticancer Drug Screen. Data for the rad50EPP+ strain (AID 151);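 also: 0% = growth of vehicle-treated control cultures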; conditions: S. cerevisiae rad50 mutant strain, hits give high values
# Method in brief: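 Genetically defined yeast (rad50EPP+, DNA damage repair alteration) is grown with compound, and inhibition of growth is expressed relative to vehicle-treated controls.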
# [4] = NCI Yeast Anticancer Drug Screen. Data for the mgt1 strain (AID 153); conditions: S. cerevisiae mgt1 mutant growth inhibition, hits give high values
# Method in brief: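 In the mgt1 strain, test compounds were added and growth inhibition was determined relative to vehicle-treated controls.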
# [5] = NCI Yeast Anticancer Drug Screen. Data for the rad50 strain (AID 155);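 also: 0% = growth of vehicle-only cultures of the same strain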; conditions: S. cerevisiae rad50 strain growth inhibition, hits give high values
# Method in brief: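 Compounds were tested on a yeast strain with an engineered DNA damage repair alteration; the reported value is growth inhibition normalised to vehicle treatment.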
# [6] = NCI Yeast Anticancer Drug Screen. Data for the mec2-1 strain (AID 157); conditions: S. cerevisiae mec2-1 strain, hits give high values
# Method in brief: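 Each compound was tested on mec2-1 yeast, a strain altered in DNA damage repair or cell cycle control. Growth inhibition is reported relative to vehicle.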
# [7] = NCI Yeast Anticancer Drug Screen. Data for the sgs1 mgt1 strain (AID 161);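 also: 0% = growth of cultures given vehicle only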; conditions: S. cerevisiae sgs1 mgt1 strain, hits give high values
# Method in brief: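 Test agents were incubated with a DNA-repair-mutant yeast strain. Growth was then read and compared against vehicle-treated controls.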
# [8] = NCI Yeast Anticancer Drug Screen. Data for the CLN2oe strain (AID 163);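 also: 0% = growth of vehicle-only control cultures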; conditions: S. cerevisiae CLN2oe strain, hits give high values
# Method in brief: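 First, the altered yeast strain was treated with each compound; second, its growth was measured; finally, inhibition was derived by comparison with vehicle controls.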
# [9] = NCI Yeast Anticancer Drug Screen. Data for the cln2 rad14 strain (AID 165);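 also: 0% = growth equal to vehicle treated cultures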; conditions: S. cerevisiae cln2 rad14 strain, hits give high values
# Method in brief: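 Test compounds were added to cln2 rad14 yeast cultures; inhibition of growth was then determined by comparison with vehicle treatment.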
# [10] = NCI Yeast Anticancer Drug Screen. Data for the bub3 strain (AID 167); conditions: S. cerevisiae bub3 mutant strain, hits give high values
# Method in brief: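 Growth of a checkpoint-deficient yeast mutant is measured after compound exposure. Values represent inhibition relative to vehicle.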
# [11] = NCI Yeast Anticancer Drug Screen. Data for the wt2 strain (AID 169);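 also: 0% = growth of vehicle-treated yeast cultures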; conditions: S. cerevisiae wt2 strain growth inhibition, hits give high values
# Method in brief: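 The panel's yeast strains carry defined changes in DNA repair or cell cycle genes. Each strain is grown with compound, and growth loss is scored relative to vehicle.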
# [12] = NCI Yeast Anticancer Drug Screen. Data for the mlh1 strain (AID 171);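 also: 0% = growth of vehicle-treated control cultures of the same strain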; conditions: S. cerevisiae mlh1 strain growth inhibition, hits give high values
# Method in brief: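 Inhibition values reflect reduced yeast growth in the presence of compound, referenced to vehicle controls, using a strain chosen for its alteration in DNA repair or cell cycle control.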
# [13] = NCI Yeast Anticancer Drug Screen. Data for the sgs1 strain (AID 173);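 also: 0% = growth of vehicle-only control cultures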; conditions: S. cerevisiae sgs1 mutant, hits give high values
# Method in brief: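 Vehicle-treated cultures served as reference for growth inhibition of a yeast strain altered in DNA damage repair or cell cycle control after compound exposure.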
# [14] = NCI Yeast Anticancer Drug Screen. Data for the mlh1 rad18 strain (AID 175); conditions: S. cerevisiae mlh1 rad18 strain growth inhibition, hits give high values
# Method in brief: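 Inhibition values reflect reduced growth of mutant yeast versus vehicle-treated controls following compound exposure; the mutations affect DNA damage repair.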
# [15] = at 5.0 µM (retest, dose inferred, filed as 0.5)
# [16] = at 50.0 µM (retest, dose inferred, filed as 5.0)
compound,measurement,setting,value
NC(=S)N/N=C1\c2ccccc2CCC1CCC1(O)CCc2ccccc2C1=O (stereo not drawn),growth inhibition,[1]; at 1.2 µM,43%
same,growth inhibition,[1]; at 3.7 µM,47%
same,growth inhibition,[1]; at 11.0 µM,55%
same,growth inhibition,[1]; at 33.0 µM,86% (active)
same,growth inhibition,[1]; at 100.0 µM,85% (active)
same,growth inhibition,[2]; at 1.2 µM,21%
same,growth inhibition,[2]; at 3.7 µM,24%
same,growth inhibition,[2]; at 11.0 µM,19%
same,growth inhibition,[2]; at 33.0 µM,44%
same,growth inhibition,[2]; at 100.0 µM,80% (active)
same,growth inhibition,[3]; at 1.2 µM,36%
same,growth inhibition,[3]; at 3.7 µM,23%
same,growth inhibition,[3]; at 11.0 µM,17%
same,growth inhibition,[3]; at 33.0 µM,23%
same,growth inhibition,[3]; at 100.0 µM,10%
same,growth inhibition,[4]; at 1.2 µM,21%
same,growth inhibition,[4]; at 3.7 µM,18%
same,growth inhibition,[4]; at 11.0 µM,48%
same,growth inhibition,[4]; at 33.0 µM,82% (active)
same,growth inhibition,[4]; at 100.0 µM,84% (active)
same,growth inhibition,[5]; at 1.2 µM,35%
same,growth inhibition,[5]; at 3.7 µM,19%
same,growth inhibition,[5]; [15],2%
same,growth inhibition,[5]; at 11.0 µM,49%
same,growth inhibition,[5]; at 33.0 µM,84% (active)
same,growth inhibition,[5]; [16],52%
same,growth inhibition,[5]; at 50.0 µM,86.8% (active)
same,growth inhibition,[5]; at 100.0 µM,78% (active)
same,growth inhibition,[6]; at 1.2 µM,5%
same,growth inhibition,[6]; at 3.7 µM,13%
same,growth inhibition,[6]; [15],-1%
same,growth inhibition,[6]; at 11.0 µM,16%
same,growth inhibition,[6]; at 33.0 µM,50%
same,growth inhibition,[6]; [16],55%
same,growth inhibition,[6]; at 50.0 µM,88.2% (active)
same,growth inhibition,[6]; at 100.0 µM,81% (active)
same,growth inhibition,[7]; [15],10%
same,growth inhibition,[7]; [16],88% (active)
same,growth inhibition,[7]; at 50.0 µM,92.5% (active)
same,growth inhibition,[8]; at 1.2 µM,38%
same,growth inhibition,[8]; at 3.7 µM,36%
same,growth inhibition,[8]; at 11.0 µM,42%
same,growth inhibition,[8]; at 33.0 µM,64%
same,growth inhibition,[8]; at 100.0 µM,82% (active)
same,growth inhibition,[9]; [15],18%
same,growth inhibition,[9]; [16],81% (active)
same,growth inhibition,[9]; at 50.0 µM,89.7% (active)
same,growth inhibition,[10]; at 1.2 µM,20%
same,growth inhibition,[10]; at 3.7 µM,13%
same,growth inhibition,[10]; [15],17%
same,growth inhibition,[10]; at 11.0 µM,34%
same,growth inhibition,[10]; at 33.0 µM,84% (active)
same,growth inhibition,[10]; [16],83% (active)
same,growth inhibition,[10]; at 50.0 µM,46.1%
same,growth inhibition,[10]; at 100.0 µM,85% (active)
same,growth inhibition,[11]; at 1.2 µM,-8%
same,growth inhibition,[11]; at 3.7 µM,-7%
same,growth inhibition,[11]; at 11.0 µM,13%
same,growth inhibition,[11]; at 33.0 µM,62%
same,growth inhibition,[11]; at 100.0 µM,83% (active)
same,growth inhibition,[12]; at 1.2 µM,14%
same,growth inhibition,[12]; at 3.7 µM,14%
same,growth inhibition,[12]; at 11.0 µM,46%
same,growth inhibition,[12]; at 33.0 µM,79% (active)
same,growth inhibition,[12]; at 100.0 µM,81% (active)
same,growth inhibition,[13]; at 1.2 µM,34%
same,growth inhibition,[13]; at 3.7 µM,34%
same,growth inhibition,[13]; at 11.0 µM,63%
same,growth inhibition,[13]; at 33.0 µM,82% (active)
same,growth inhibition,[13]; at 100.0 µM,84% (active)
same,growth inhibition,[14]; [15],0%
same,growth inhibition,[14]; [16],83% (active)
same,growth inhibition,[14]; at 50.0 µM,93.3% (active)
